# Reference: PubChem BioAssay (NCATS)
# Inconclusive results are not listed. The source made the active and inactive calls. Calls come from the whole dose curve; as a rule, active = well fitted curve in the direction sought with a large enough effect; inconclusive = small, poorly fitted or top-dose-only effect, or another doubt; inactive = no such curve, though single readings can be large; an effect the other way counts as inactive or inconclusive.
# Assays:
# [1] = Quantitative High-Throughput drug screen in 47 multiple myeloma cell lines against the NCATS MIPE library collection: JJN3_DSMZ cell viability assay (AID 1918966; note: nearly all actives have a fitted effect of over 50% in size; note: potency is the fitted concentration of half-maximal effect)
# Method in brief: (§1)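 CellTiter-Glo ATP luminescence gave viability after 48 h compound treatment at 37C of 500 multiple myeloma cells per well. Normalisation used DMSO-only wells as 100% and media-only wells as 0% viability; primary qHTS of approved and investigational drugs.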
# [2] = Quantitative High-Throughput drug screen in 47 multiple myeloma cell lines against the NCATS MIPE library collection: KMS12BM_JCRB cell viability assay (AID 1918971); note: nearly all actives have a fitted effect of over 35% in size; note: potency is the fitted concentration of half-maximal effect
# Method in brief: (§2)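 Myeloma cells (500 per well) were exposed to MIPE 4.0 compounds by pin transfer and incubated 48 hours at 37C, 5% CO2. Viability was read as ATP by CellTiter-Glo luminescence, normalised to DMSO (100%) and media-only (0%) wells.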
# [3] = Quantitative High-Throughput drug screen in 47 multiple myeloma cell lines against the NCATS MIPE library collection: KMS12PE_JCRB cell viability assay (AID 1918972); note: nearly all actives have a fitted effect of over 30% in size; note: potency is the fitted concentration of half-maximal effect
# Method in brief: as §1
# [4] = Quantitative High-Throughput drug screen in 47 multiple myeloma cell lines against the NCATS MIPE library collection: KMS20_JCRB cell viability assay (AID 1918973); note: nearly all actives have a fitted effect of over 45% in size; note: potency is the fitted concentration of half-maximal effect
# Method in brief: as §1
# [5] = Quantitative High-Throughput drug screen in 47 multiple myeloma cell lines against the NCATS MIPE library collection: KMS26_JCRB cell viability assay (AID 1918975); note: nearly all actives have a fitted effect of over 45% in size; note: potency is the fitted concentration of half-maximal effect
# Method in brief: as §2
# [6] = Quantitative High-Throughput drug screen in 47 multiple myeloma cell lines against the NCATS MIPE library collection: MOLP8_DSMZ cell viability assay (AID 1918977); note: nearly all actives have a fitted effect of over 45% in size; note: potency is the fitted concentration of half-maximal effect
# Method in brief: (§3)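 ATP-based CellTiter-Glo luminescence after 48 h drug exposure (37 °C, 5% CO2) of 500 myeloma cells per well. DMSO-only wells set 100% viability, media-only wells 0%; MIPE 4.0 library added by pin tool.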
# [7] = Quantitative High-Throughput drug screen in 47 multiple myeloma cell lines against the NCATS MIPE library collection: OCIMY1_PLB cell viability assay (AID 1918979); note: nearly all actives have a fitted effect of over 35% in size; note: potency is the fitted concentration of half-maximal effect
# Method in brief: as §3
# [8] = Quantitative High-Throughput drug screen in 47 multiple myeloma cell lines against the NCATS MIPE library collection: MM1R_ATCC cell viability assay (AID 1918981); note: nearly all actives have a fitted effect of over 35% in size; note: potency is the fitted concentration of half-maximal effect
# Method in brief: as §3
# [9] = Quantitative High-Throughput drug screen in 47 multiple myeloma cell lines against the NCATS MIPE library collection: LP1_DSMZ cell viability assay (AID 1918982); note: nearly all actives have a fitted effect of over 35% in size; note: potency is the fitted concentration of half-maximal effect
# Method in brief: as §3
# [10] = Quantitative High-Throughput drug screen in 47 multiple myeloma cell lines against the NCATS MIPE library collection: KMS28PE_JCRB cell viability assay (AID 1918983); note: nearly all actives have a fitted effect of over 35% in size; note: potency is the fitted concentration of half-maximal effect
# Method in brief: as §3
# [11] = Quantitative High-Throughput drug screen in 47 multiple myeloma cell lines against the NCATS MIPE library collection: L363_DSMZ cell viability assay (AID 1918984); note: nearly all actives have a fitted effect of over 40% in size; note: potency is the fitted concentration of half-maximal effect
# Method in brief: as §3
# [12] = Quantitative High-Throughput drug screen in 47 multiple myeloma cell lines against the NCATS MIPE library collection: KMS34_JCRB cell viability assay (AID 1918985); note: nearly all actives have a fitted effect of over 40% in size
# Method in brief: as §3
# [13] = Quantitative High-Throughput drug screen in 47 multiple myeloma cell lines against the NCATS MIPE library collection: H1112_PLB cell viability assay (AID 1918967; note: nearly all actives have a fitted effect of over 30% in size; note: potency is the fitted concentration of half-maximal effect)
# Method in brief: as §1
# [14] = Quantitative High-Throughput drug screen in 47 multiple myeloma cell lines against the NCATS MIPE library collection: Karpas25_ECACC cell viability assay (AID 1918968)
# Method in brief: as §1
# [15] = Quantitative High-Throughput drug screen in 47 multiple myeloma cell lines against the NCATS MIPE library collection: KMS27_JCRB cell viability assay (AID 1918970); note: nearly all actives have a fitted effect of over 30% in size; note: potency is the fitted concentration of half-maximal effect
# Method in brief: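 Each line is seeded at 500 cells per well and treated with library compounds for 48 hours under 37 °C, 5% CO2. CellTiter-Glo is then added for 5 min at room temperature before median relative luminescence is recorded.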
# [16] = Quantitative High-Throughput drug screen in 47 multiple myeloma cell lines against the NCATS MIPE library collection: KMS21BM_JCRB cell viability assay (AID 1918974); conditions: ATP luminescence, 48 h; viability: at 45.8 µM (top of the series) unless noted; note: potency is the fitted concentration of half-maximal effect
# Method in brief: as §1
# [17] = Quantitative High-Throughput drug screen in 47 multiple myeloma cell lines against the NCATS MIPE library collection: MM1S_ATCC cell viability assay (AID 1918980); note: potency is the fitted concentration of half-maximal effect; nearly all actives have a fitted effect of over 45% in size
# Method in brief: as §3
# [18] = Quantitative High-Throughput drug screen in 47 multiple myeloma cell lines against the NCATS MIPE library collection: MMM1_PLB cell viability assay (AID 1918976)
# Method in brief: as §3
# [19] = Quantitative High-Throughput drug screen in 47 multiple myeloma cell lines against the NCATS MIPE library collection: NCIH929_DSMZ cell viability assay (AID 1918978); note: nearly all actives have a fitted effect of over 35% in size; note: potency is the fitted concentration of half-maximal effect
# Method in brief: as §3
# [20] = Quantitative High-Throughput drug screen in 47 multiple myeloma cell lines against the NCATS MIPE library collection: OCIMY7_PLB cell viability assay (AID 1918987); note: nearly all actives have a fitted effect of over 65% in size; note: potency is the fitted concentration of half-maximal effect
# Method in brief: as §3
SMILES,Potency [1],Potency [2],Potency [3],Potency [4],Potency [5],Potency [6],Potency [7],Potency [8],Potency [9],Potency [10],Potency [11],Potency [12],Potency [13],Potency [14],Potency [15],Potency [16],Potency [17],Potency [18],Potency [19],Potency [20]
CCCCNc1cc(C(=O)O)cc(S(N)(=O)=O)c1Oc1ccccc1,inactive,inactive,inactive,inactive,inactive,inactive,inactive,inactive,inactive,inactive,inactive,inactive,–,–,–,–,–,–,–,–
O=C(Nc1cccnc1)N1CCC(Cc2cccc(Oc3ccc(C(F)(F)F)cn3)c2)CC1,–,13.2 µM (active),16.6 µM (active),–,–,–,–,13.2 µM (active),–,16.6 µM (active),4.69 µM (active),–,10.5 µM (active),9.35 µM (active),16.6 µM (active),9.35 µM (active),14.8 µM (active),–,–,–
Cn1cc(-c2ccc3nnc(C(F)(F)c4ccc5ncccc5c4)n3n2)cn1,0.0264 µM (active),23.5 µM (active),20.9 µM (active),inactive,–,–,inactive,–,–,inactive,–,–,–,18.7 µM (active),–,–,8.33 µM (active),5.9 µM (active),–,–
CC(C)(C)OC(=O)CN(Cc1ccc(Cl)cc1)Cc1ccc([N+](=O)[O-])s1,10.5 µM (active),–,inactive,inactive,–,–,inactive,inactive,18.7 µM (active),20.9 µM (active),–,–,–,–,inactive,–,–,20.9 µM (active),inactive,–
Cc1[nH]c(=O)c(C#N)cc1-c1ccc2nccn2c1,inactive,–,inactive,–,inactive,–,–,–,–,inactive,–,–,inactive,–,–,–,–,–,inactive,inactive
CS(=O)(=O)c1ccc(C(=O)Nc2ccc(Cl)c(-c3ccccn3)c2)c(Cl)c1,inactive,–,–,–,inactive,inactive,–,inactive,inactive,inactive,inactive,inactive,–,9.35 µM (active),–,–,–,–,2.96 µM (active),14.8 µM (active)
COc1ccc2c3n(c(=NC(=O)c4cccnc4)nc2c1OC)CCN3,–,inactive,–,–,11.8 µM (active),2.64 µM (active),–,5.9 µM (active),–,5.9 µM (active),–,–,4.69 µM (active),5.9 µM (active),11.8 µM (active),–,2.64 µM (active),4.69 µM (active),–,0.0743 µM (active)
Cc1ccc(NC(=O)c2cccc(C(C)(C)C#N)c2)cc1Nc1ccc2ncn(C)c(=O)c2c1,18.7 µM (active),20.9 µM (active),5.9 µM (active),2.96 µM (active),–,–,0.264 µM (active),6.62 µM (active),–,11.8 µM (active),–,–,–,13.2 µM (active),1.05 µM (active),–,6.62 µM (active),16.6 µM (active),–,0.935 µM (active)
